The structures appear in SMILES notation. The whole screen tested about 39,000 compounds, of which about 3,300 (8.5%) were called active. Many of the other results were omitted from the sample, so actives are more common in it than they were.

For the experiment, the system named is HepG2. Briefly: cytotoxicity call (relative viability < 0.9). The conditions noted are these: 10 µM.
In the case of `CC(C)NC(=O)Nc1ccc2c(c1)C(=O)N([C@H](C)CO)C[C@@H](C)[C@@H](CN(C)Cc1ccc(C(F)(F)F)cc1)OCCCC[C@H](C)O2`, the cytotoxicity call was “inactive”.
In the case of `CC(C)Oc1oc(C(=O)NC2CCCCC2)c(-c2ccc(Cl)cc2)c1S(=O)(=O)c1ccc(Cl)cc1` it was “inactive”; in that of `CCOC(=O)[C@H]1C/C=C/C[C@H](C(=O)OCC)C(=O)O[C@H]2[C@@H](OC)O[C@H](CO)[C@@H](OC(=O)Nc3ccc4c(c3)OCO4)[C@@H]2OC1=O`, “active”.
Next, `C[C@@H]1CN([C@H](C)CO)C(=O)c2cccc(NC(=O)Nc3cccc4ccccc34)c2O[C@@H]1CN(C)S(=O)(=O)c1ccc(F)cc1`: “inactive”; `Cc1ccc(S[C@]2(C(=O)NC3CC3)CC(=O)N(C3CCCCC3)[C@@H]2c2ccc(CO)cc2I)cc1`: “inactive”; `C[C@H](CO)N1C[C@H](C)[C@H](CN(C)Cc2cccc(C(F)(F)F)c2)Oc2ncc(-c3ccccc3)cc2C1=O`: “inactive”.
In the case of `C[C@H](CO)N1C[C@H](C)[C@H](CN(C)Cc2ccc(Cl)c(Cl)c2)Oc2ccc(NC(=O)Cc3cn(C)c4ccccc34)cc2CC1=O` it was “active”; in that of `C[C@H](CO)N1C[C@H](C)[C@H](CN(C)Cc2ccc(C(F)(F)F)cc2)Oc2c(NC(=O)Nc3ccc(C(F)(F)F)cc3)cccc2C1=O`, “inactive”.
Regarding `CNC[C@@H]1OCCCC[C@@H](C)Oc2ccc(NS(=O)(=O)c3cn(C)cn3)cc2C(=O)N([C@H](C)CO)C[C@@H]1C`, the cytotoxicity call was “inactive”.
In the case of `C[C@@H]1CCCCO[C@H](CN(C)C(=O)NC2CCCCC2)[C@@H](C)CN([C@H](C)CO)C(=O)c2cc(NC(=O)CCCCCC(=O)Nc3ccccc3N)ccc2O1`, the cytotoxicity call was “inactive”.
Next, `O=C(C[C@H]1CC[C@@H]2[C@H](COC[C@H](O)CN2C(=O)Nc2ccc(Cl)c(Cl)c2)O1)NCc1ccncc1`: “inactive”.
In the case of `COc1cc([C@@H]2c3cc4c(cc3[C@@H](O[C@@H]3O[C@@H]5CO[C@@H](C)O[C@H]5[C@H](O)[C@H]3O)[C@H]3COC(=O)[C@H]23)OCO4)cc(OC)c1O` it was “active”; in that of `C[C@H](CO)N1C[C@H](C)[C@@H](CN(C)C(=O)NC2CCCCC2)Oc2ccc(NC(=O)Nc3ccc(C(F)(F)F)cc3)cc2C1=O`, “inactive”; in that of `CC(C)(C)NC(=O)[C@@H]1CN(Cc2cccnc2)CCN1C[C@@H](O)C[C@@H](Cc1ccccc1)C(=O)N[C@@H]1c2ccccc2C[C@@H]1O`, “inactive”.
`Cc1noc(C)c1NC(=O)Nc1ccc2c(c1)C(=O)N([C@H](C)CO)C[C@H](C)[C@@H](CN(C)C(=O)Nc1ccc(C(F)(F)F)cc1)O2`: the cytotoxicity call was “inactive”.
Turning to `COc1ccc2c3c([nH]c2c1)[C@@H](CO)N(C[C@]13CCN(CC1)Cc1cc(on1)-c1ccccc1)C(=O)Nc1ccc(cc1)F`, the cytotoxicity call is “inactive”.
In the case of `C[C@H]1CN([C@@H](C)CO)C(=O)Cc2cc(NC(=O)NC3CCCCC3)ccc2O[C@H]1CN(C)Cc1ccc(C(F)(F)F)cc1` it was “active”; in that of `C[C@@H]1CCCCO[C@@H](CN(C)S(=O)(=O)c2ccc(Cl)cc2)[C@@H](C)CN([C@@H](C)CO)C(=O)c2cc(NC(=O)CCC(F)(F)F)ccc2O1`, “inactive”.
In the case of `C[C@@H]1CCCCO[C@H](CN(C)C(=O)C2CCCCC2)[C@@H](C)CN([C@H](C)CO)C(=O)c2cc(NC(=O)Nc3ccc(F)cc3)ccc2O1`, the cytotoxicity call is “inactive”.
Next, `C[C@H](CO)N1C[C@H](C)[C@@H](CN(C)Cc2ccc(-c3ccccc3)cc2)Oc2c(NC(=O)C3CC3)cccc2C1=O`: “inactive”.
Next, `C[C@@H]1CN([C@@H](C)CO)C(=O)Cc2cc(NC(=O)Nc3ccccc3)ccc2O[C@@H]1CN(C)C(=O)Nc1ccc(C(F)(F)F)cc1`: “inactive”; `C[C@@H]1CN([C@@H](C)CO)C(=O)c2cc(NC(=O)Nc3ccc(F)cc3)ccc2O[C@H]1CN(C)Cc1ccc(Oc2ccccc2)cc1`: “inactive”; `CO[C@H]1CN(C)C(=O)c2cc(NC(=O)Nc3ccc(Cl)cc3)ccc2OC[C@@H](C)N(C(=O)Nc2c(C)noc2C)C[C@@H]1C`: “inactive”.
In the case of `COc1ccc(S(=O)(=O)N(C)C[C@H]2Oc3ccc(N(C)C)cc3CC(=O)N([C@H](C)CO)C[C@H]2C)cc1` it was “inactive”; in that of `C[C@@H]1CCCCO[C@H](CN(C)Cc2ccc3c(c2)OCO3)[C@@H](C)CN([C@H](C)CO)C(=O)c2cc(NC(=O)Nc3ccc(C(F)(F)F)cc3)ccc2O1`, “active”.
Regarding `C[C@@H]1CN([C@@H](C)CO)C(=O)Cc2cc(NC(=O)CCCN(C)C)ccc2O[C@@H]1CN(C)S(=O)(=O)c1ccc(Cl)cc1`, the cytotoxicity call was “inactive”.
Next, `Cc1ccc(S(=O)(=O)N(C)C[C@@H]2OCCCC[C@@H](C)Oc3ccc(NC(=O)NC4CCCCC4)cc3C(=O)N([C@H](C)CO)C[C@@H]2C)cc1`: “inactive”; `C[C@@H]1CCCCO[C@H](CN(C)S(=O)(=O)c2ccccc2)[C@@H](C)CN([C@H](C)CO)C(=O)c2cc(NC(=O)Nc3ccc(C(F)(F)F)cc3)ccc2O1`: “active”.
Next, `S=c1[nH]nc(C2CCCCC2)[nH]1`: “inactive”; `C[C@@H]1CN([C@@H](C)CO)C(=O)c2cc(N(C)C)ccc2O[C@@H](C)CCCCO[C@@H]1CN(C)C(=O)Nc1ccc(C(F)(F)F)cc1`: “active”.
In the case of `C[C@@H]1CN([C@@H](C)CO)C(=O)c2cc(NS(=O)(=O)c3ccc(Cl)cc3)ccc2O[C@H]1CN(C)Cc1ccc(-c2ccccc2)cc1`, the cytotoxicity call is “inactive”.
Take `C[C@@H]1CCCCO[C@@H](CN(C)Cc2ccccc2)[C@H](C)CN([C@H](C)CO)C(=O)c2cc(NC(=O)C3CCCCC3)ccc2O1`: the cytotoxicity call was “inactive”.
As to `COc1ccc(CN(C)C[C@H]2OCCCC[C@H](C)Oc3ccc(NC(=O)Nc4ccc(F)cc4)cc3C(=O)N([C@H](C)CO)C[C@H]2C)cc1`, the cytotoxicity call is “active”.
Next, `CC(C)NC(=O)Nc1ccc2c(c1)CC(=O)N([C@H](C)CO)C[C@@H](C)[C@@H](CN(C)Cc1ccc3c(c1)OCO3)O2`: “inactive”.
Next, `CC(C)c1nc(N(C)S(C)(=O)=O)nc(-c2ccc(F)cc2)c1C=CC(O)CC(O)CC(=O)[O-].[Ca+2]` (stereo not given): “inactive”; `CC(C)NC(=O)Nc1ccc2c(c1)C(=O)N([C@@H](C)CO)C[C@@H](C)[C@@H](CN(C)Cc1ccc(C(F)(F)F)cc1)OCCCC[C@H](C)O2`: “inactive”; `C[C@H](CO)N1C[C@H](C)[C@H](CN(C)C(=O)Nc2ccc(C(F)(F)F)cc2)Oc2ccc(NC(=O)Nc3cccc4ccccc34)cc2CC1=O`: “inactive”.
Next, `C/C=C/c1ccc2c(c1)O[C@H](CN(C)S(=O)(=O)c1ccccc1OC)[C@H](C)CN([C@H](C)CO)S2(=O)=O`: “inactive”; `CC(NCCC(c1ccccc1)c1ccccc1)c1ccccc1.Cl` (stereo not given): “active”.
In the case of `COc1ccc(S(=O)(=O)N(C)C[C@H]2OCCCC[C@@H](C)Oc3ccc(NC(=O)Nc4ccc(C(F)(F)F)cc4)cc3C(=O)N([C@H](C)CO)C[C@H]2C)cc1`, the cytotoxicity call is “active”.
With `COc1ccc([Si](C)(C)[C@@H]2[C@@H](CCOC(=O)NCCCCCC(=O)NO)O[C@@]3(C(=O)N(Cc4ccccc4)c4ccc(NC(=O)[C@@H](C)OC(=O)NCCCCCC(=O)NO)cc43)[C@H]2C)cc1`, the cytotoxicity call is “inactive”.
In the case of `C[C@@H]1CN([C@H](C)CO)C(=O)c2cc(NC(=O)CCC(F)(F)F)ccc2O[C@@H]1CN(C)Cc1ccc(Oc2ccccc2)cc1` it was “inactive”.
In the case of `C[C@H](CO)N1C[C@H](C)[C@@H](CN(C)C(=O)Nc2ccc(C(F)(F)F)cc2)OCCCC[C@H](C)Oc2ccc(N(C)C)cc2C1=O` it was “inactive”; in that of `C[C@@H]1CCCCO[C@H](CN(C)S(=O)(=O)c2ccc(Cl)cc2)[C@H](C)CN([C@@H](C)CO)C(=O)c2cc(NS(=O)(=O)c3ccc(F)cc3)ccc2O1`, “active”.
Regarding `COCC(=O)Nc1ccc2c(c1)[C@@H]1C[C@@H](CC(=O)N3CCOCC3)O[C@H](CO)[C@@H]1O2`, the cytotoxicity call was “inactive”.
In the case of `C[C@@H]1CN([C@@H](C)CO)C(=O)Cc2cc(NC(=O)C3CC3)ccc2O[C@H]1CN(C)C(=O)Nc1ccc2c(c1)OCO2` it was “inactive”; in that of `COc1ccc(S(=O)(=O)Nc2ccc3c(c2)C(=O)N([C@@H](C)CO)C[C@H](C)[C@@H](CN(C)CC2CCCCC2)OCCCC[C@H](C)O3)cc1`, “inactive”; in that of `C[C@@H]1CCCCO[C@H](CN(C)Cc2ccc3c(c2)OCO3)[C@@H](C)CN([C@@H](C)CO)C(=O)c2cc(NC(=O)Nc3ccc(F)cc3)ccc2O1`, “active”.
With `C[C@@H](NS(=O)(=O)C1CN(C(=O)OCc2ccccc2)C1)C(N)=O`, the cytotoxicity call is “inactive”.
With `CC(C)(C)NC[C@@H](O)CSc1nc(-c2ccc(C(N)=O)s2)cs1`, the cytotoxicity call is “inactive”.

These data come from the antibiotic and cytotoxicity screens of Wong et al. (2023).
